Laboratory results taken from PubChem BioAssay (Tox21).
Inconclusive results are not listed. Activity calls are given as the source filed them. Unless noted, the call rests on the fitted dose curve; in most records, active means well fitted curve in the direction sought with a large enough effect in the repeat runs; inconclusive means weak or mixed curves; inactive means no such curve, though single readings can be large; an effect the other way counts as inactive or inconclusive.

Legend:
[1] = qHTS assay to identify small molecule agonists of the vitamin D receptor (VDR) signaling pathway - cell viability counter screen (AID 743224); further: series mostly up to about 63 µM; on the % scale 0 is the no-effect control and ±100 the full control effect; nearly all actives have a fitted effect of over 50% in size
Method in brief: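 VDR-bla cells were preincubated 4 h at 37C/5% CO2, then exposed to compounds for 16 h. After the 2 h room-temperature bla FRET read, CellTiter-Glo was added to the same wells and luminescence read after 30 min.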

[2] = qHTS assay to identify small molecule antagonists of the vitamin D receptor (VDR) signaling pathway - cell viability counter screen (AID 743225); further: on the % scale 0 is the no-effect control and ±100 the full control effect; nearly all actives have a fitted effect of over 50% in size
Method in brief: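 Cytotoxicity toward the VDR-bla HEK 293T line was scored by ATP-based CellTiter-Glo luminescence, read in the wells already used for the beta-lactamase readout after 16 h compound treatment under 3 nM 1-alpha,25-dihydroxyvitamin D3 stimulation.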

[3] = qHTS assay to identify small molecule agonists of the NFkB signaling pathway (AID 1159509; active means well fitted curve in the direction sought with a large enough effect in the signal ratio in the repeat runs, not every such curve was filed as active; the % refers to the signal ratio; further: series mostly up to about 61 µM; on the % scale 0 is the no-effect control and ±100 the full control effect)
Method in brief: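 NFkB-bla ME-180 cells carry a beta-lactamase reporter under an NF-kB response element. They were plated overnight, then exposed to compounds for 5 h at 37 C. Read-out is LiveBLAzer FRET after 1.5 hr at room temperature (405 nm excitation; 460/530 nm emission).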

[4] = qHTS assay to identify small molecule agonists of the endoplasmic reticulum stress response signaling pathway (AID 1159516; active means well fitted activation curve with a large enough effect in the signal ratio in the repeat runs, not every such curve was filed as active; the % refers to the signal ratio; further: on the % scale 0 is the no-effect control and ±100 the full control effect)
Method in brief: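 CellSensor ESRE-bla HeLa cells, carrying a beta-lactamase reporter driven by the ER stress response element, were plated overnight and exposed to compounds for 5 hr at 37 C. Reporter activity was read as FRET substrate fluorescence after 2 hr at room temperature.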

[5] = qHTS assay to identify small molecule antagonists of the retinoid-related orphan receptor gamma (ROR-gamma) signaling pathway - cell viability counter screen (AID 1159520); further: on the % scale 0 is the no-effect control and ±100 the full control effect; nearly all actives have a fitted effect of over 50% in size
Method in brief: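 Tet-on ROR gamma CHO cells (1,000/well) were plated 4 hr, given compounds in DMSO for 2 hr at 37 C, then induced with 1 uM final doxycycline for 16 hr. Viability was read as ATP by CellTiter-Glo luminescence after 30 min.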

[6] = target: Nuclear receptor ROR-gamma (Homo sapiens) (UniProt P51449); test: qHTS assay to identify small molecule antagonists of the retinoid-related orphan receptor gamma (ROR-gamma) signaling pathway (AID 1159521; further: nearly all actives have a fitted effect of over 50% in size; further: potency means the concentration at half of the fitted maximal effect)
Method in brief: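 Readout: ONE-Glo luciferase luminescence, 30 min at room temperature. System: Tet-on RORγ CHO, RORE-LUC. Sequence: compound 2 h, doxycycline 1 uM final, 16 h at 37 C.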

[7] = qHTS assay to identify small molecule agonists of the AP-1 signaling pathway - cell viability counter screen (AID 1159525; calls by dose curve; further: nearly all actives have a fitted effect of over 55% in size)
Method in brief: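 ME-180 AP-1-bla, 2500 cells/well, Opti-MEM + 0.5% dialyzed FBS; overnight 37 °C; cpd 15-pt titration, 5 h 37 °C; CellTiter-Glo 30 min RT; luminescence read; normalised to TOAB and DMSO controls.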

[8] = qHTS assay to identify small molecule agonists of the AP-1 signaling pathway (AID 1159526; calls by dose curve; further: on the % scale 0 is the no-effect control and ±100 the full control effect)
[9] = qHTS assay to identify small molecule agonists of the RXR signaling pathway - cell viability counter screen (AID 1159529); further: nearly all actives have a fitted effect of over 50% in size; further: potency means the concentration at half of the fitted maximal effect
Method in brief: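 Tox21 10K compounds were tested for cytotoxicity against GeneBLAzer RXR-alpha HEK 293T cells grown in 2% charcoal-stripped FBS. Exposure lasted 16 hr at 37 C, 5% CO2; viability read by CellTiter-Glo luminescence.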

[10] = qHTS assay to identify small molecule antagonists of the retinoid acid receptor (RAR) signaling pathway - cell viability counter screen (AID 1159551); further: nearly all actives have a fitted effect of over 35% in size; further: potency means the concentration at half of the fitted maximal effect
Method in brief: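 C3RL4 cells were seeded overnight at 37 C, then treated with compounds plus 1 uM (final) retinol for 6 h at 37 C. Viability was read as ATP by CellTiter-Glo luminescence after 30 min at room temperature.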

[11] = qHTS assay to identify small molecule antagonists of the retinoic acid receptor (RAR) signaling pathway (AID 1159552; further: nearly all actives have a fitted effect of over 50% in size; further: potency means the concentration at half of the fitted maximal effect)
Method in brief: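 Overnight-plated C3RL4 reporter cells get compound, then retinol to 1 uM final; plates sit 6 hr at 37 C, 5% CO2. A luciferase reagent is added and light output recorded after 30 min at room temperature.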

[12] = qHTS assay to identify small molecule agonists of the retinoic acid receptor (RAR) signaling pathway (AID 1159553); further: on the % scale 0 is the no-effect control and ±100 the full control effect
Method in brief: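 C3RL4 cells carrying a RARE luciferase reporter were plated overnight at 37 C, then exposed to compounds in DMSO for 6 hr at 37 C and 5% CO2. Luminescence was read 30 min after luciferase reagent addition at room temperature.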

[13] = qHTS assay to identify small molecule agonists of the endoplasmic reticulum stress response signaling pathway - cell viability counter screen (AID 1159517; calls by dose curve)
Method in brief: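 CellTiter-Glo was added to wells already read for beta-lactamase FRET, and luminescence was recorded 30 min later. Cells: ESRE-bla HeLa, 1,500 per well, compound exposure 5 hr at 37 C.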

[14] = target: Retinoic acid receptor RXR-alpha (Homo sapiens) (UniProt P19793); test: qHTS assay to identify small molecule agonists of the RXR signaling pathway (AID 1159527; calls by dose curve; further: on the % scale 0 is the no-effect control and ±100 the full control effect; nearly all actives have a fitted effect of over 35% in size)
Method in brief: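 Reporter activation is measured as beta-lactamase activity via FRET substrate cleavage (emission 460/530 nm) in HEK 293T cells expressing an RXR-alpha-driven bla construct, following 16 hr compound exposure at 37 C.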

[15] = qHTS assay to identify small molecule antagonists of the estrogen related receptor (ERR) signaling pathway - cell viability counter screen (AID 1224818)
Method in brief: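 ERR reporter cells plated 6 h at 37 C/5% CO2, then compounds in DMSO pin-transferred and incubated 17.5 h at 37 C. Viability read as CellTiter-Fluor fluorescence after 30 min at 37 C.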

[16] = qHTS assay to identify small molecule antagonists of the estrogen related receptor (ERR) signaling pathway (AID 1224819)
Method in brief: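 ERR reporter cells were plated at 2,000 cells/well and left 6 h at 37 C/5% CO2 before pin-tool transfer of compounds in DMSO. After 18 h at 37 C, One-Glo was added and luminescence was read 30 min later at room temperature.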

[17] = qHTS assay to identify small molecule agonists of the estrogen related receptor (ERR) signaling pathway (AID 1224820); further: on the % scale 0 is the no-effect control and ±100 the full control effect
Method in brief: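 ERR reporter cell line (from NTP), 2,000 cells/well, incubated 6 h before compound addition, then 18 h at 37 C. Luminescence measured 30 min after One-Glo reagent at room temperature.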

[18] = system: estrogen-related receptor alpha (ERRalpha) with PGC-1alpha coactivator, human; test: qHTS assay to identify small molecule antagonists of the estrogen related receptor signaling pathway with the pleiotropic PPARgamma coactivator (PGC) (AID 1224821; calls by dose curve)
Method in brief: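 PGC/ERR reporter cell line, plated 6 h before compound addition, then exposed 18 h at 37 °C. Luciferase activity read by luminescence 30 min after One-Glo addition; decrease indicates antagonism.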

[19] = qHTS assay to identify small molecule agonists of the estrogen related receptor signaling pathway with the pleiotropic PPARgamma coactivator (PGC) (AID 1224823); further: on the % scale 0 is the no-effect control and ±100 the full control effect
Method in brief: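 PGC/ERR reporter cells seeded 6 h, then exposed to compounds (23 nL in DMSO) for 18 h at 37 C. One-Glo luciferase luminescence read after 30 min at room temperature.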

[20] = qHTS assay to identify small molecule agonists of the NFkB signaling pathway - cell viability counter screen (AID 1159515; calls by dose curve; further: series mostly up to about 61 µM; on the % scale 0 is the no-effect control and ±100 the full control effect; nearly all actives have a fitted effect of over 55% in size)
Method in brief: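 NFkB-bla ME-180 cells, 2,000/well, were plated overnight at 37 C, 5% CO2, then exposed to compounds in DMSO for 5 hr. After the bla FRET read, CellTiter-Glo was added to the same wells; luminescence was read after 30 min at room temperature.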

Sequence of Retinoic acid receptor RXR-alpha (Homo sapiens) (P19793 whole entry, looked up): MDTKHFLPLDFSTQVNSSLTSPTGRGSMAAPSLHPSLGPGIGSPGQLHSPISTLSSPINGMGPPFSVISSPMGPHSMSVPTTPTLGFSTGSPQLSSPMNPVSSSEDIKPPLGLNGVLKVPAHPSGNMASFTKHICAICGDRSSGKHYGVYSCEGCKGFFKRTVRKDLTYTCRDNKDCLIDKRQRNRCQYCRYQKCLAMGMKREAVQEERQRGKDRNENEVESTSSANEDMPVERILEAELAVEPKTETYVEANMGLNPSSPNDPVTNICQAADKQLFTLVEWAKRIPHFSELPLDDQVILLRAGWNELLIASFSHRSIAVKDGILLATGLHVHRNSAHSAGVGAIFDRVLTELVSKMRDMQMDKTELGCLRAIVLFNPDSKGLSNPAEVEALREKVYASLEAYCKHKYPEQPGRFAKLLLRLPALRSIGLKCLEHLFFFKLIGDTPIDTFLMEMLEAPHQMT

C=CC(=O)OC(C)(C)C
inactive: Potency [1] | Potency [2] | outcome [3] | outcome [4] | Potency [5] | Potency [6] | Potency [7] | outcome [8] | Potency [9] | Potency [10] | Potency [11] | Potency [12]

C=CC[C@]1(O)CC[C@H]2[C@@H]3CCC4=CC(=O)CCC4=C3C=C[C@@]21C
active: Potency [9] 23.9 µM | Potency [10] 33.5 µM
inactive: Potency [1] | outcome [3] | Potency [13] | Potency [7] | outcome [8]

CCC(Br)(CC)C(=O)NC(N)=O
inactive: Potency [1] | Potency [2] | outcome [3] | outcome [4] | Potency [13] | Potency [7] | outcome [8] | Potency [14] | Potency [9] | Potency [10] | Potency [11]

COc1c(C(C)(C)C)cc([N+](=O)[O-])c(C)c1[N+](=O)[O-]
inactive: Potency [1] | Potency [2] | outcome [3] | Potency [13] | Potency [5] | Potency [6] | Potency [7] | Potency [9] | Potency [10] | Potency [11] | Potency [12]

C=CCC1([C@H](C)CCC)C(=O)NC(=O)NC1=O
inactive: Potency [1] | Potency [2] | outcome [3] | Potency [13] | Potency [5] | Potency [7] | outcome [8] | Potency [9] | Potency [10] | Potency [11]

CC(C)(C)C(O)C(Oc1ccc(Cl)cc1)n1cncn1 (stereo not drawn)
inactive: Potency [2] | outcome [3] | Potency [5] | Potency [7] | Potency [9] | Potency [10] | Potency [12] | outcome [15]

OCCCBr
inactive: Potency [1] | outcome [3] | Potency [5] | Potency [6] | Potency [7] | Potency [10] | Potency [11] | Potency [12] | outcome [15] | outcome [16] | outcome [17] | Potency [18] | outcome [19]

O=[N+]([O-])c1cc(C(F)(F)F)cc([N+](=O)[O-])c1Cl
inactive: Potency [1] | Potency [2] | outcome [3] | Potency [13] | Potency [5] | Potency [7] | outcome [8] | Potency [14] | Potency [10] | Potency [11] | Potency [12]

CO[C@@H]1[C@H](OC(=O)NC(=O)CCl)CC[C@]2(CO2)[C@H]1[C@@]1(C)O[C@@H]1CC=C(C)C
inactive: Potency [1] | outcome [3] | activity change, negative = cytotoxicity [9] -19.4% [at 15.8 µM] | activity change, negative = cytotoxicity [10] 2.96% [at 19 µM] | activity, negative = inhibition [11] 1.57% [at 19 µM] | Potency [12]

CC1(C)CCC(Cc2ccc(Cl)cc2)C1(O)Cn1cncn1 (stereo not drawn)
inactive: Potency [1] | outcome [3] | Potency [13] | Potency [10]
active: Potency [6] 54.5 µM

N#Cc1cc(I)c(O)c(I)c1
inactive: outcome [3] | Potency [13] | Potency [5] | Potency [7] | outcome [8] | Potency [10] | Potency [12]
active: Potency [11] 68.6 µM

C=CC(=O)OCC(C)O (stereo not drawn)
inactive: Potency [1] | Potency [2] | outcome [3] | Potency [13] | Potency [5] | Potency [6] | Potency [7] | outcome [8] | Potency [9] | Potency [11] | Potency [12]

O=S(=O)(O)C(F)(F)C(F)(F)C(F)(F)C(F)(F)F
inactive: outcome [3] | outcome [8] | Potency [9] | Potency [10] | Potency [12] | outcome [15] | outcome [16] | outcome [17] | Potency [18] | outcome [19]
active: Potency [11] 18.3 µM

CCn1cc[n+](C)c1
inactive: Potency [1] | Potency [20] | outcome [4] | Potency [13] | Potency [5] | Potency [7] | outcome [8] | Potency [9] | Potency [10]

COc1nn(CSP(=S)(OC)OC)c(=O)s1
inactive: outcome [3] | Potency [10] | outcome [15]

N#C/C(N)=C(/N)C#N
inactive: Potency [1] | Potency [2] | outcome [3] | Potency [13] | Potency [5] | Potency [6] | Potency [7] | outcome [8] | Potency [14] | Potency [9] | Potency [10] | Potency [11]
